According to the supplement of paper PMC13380429:

Tested on: Vero E6 infected with SARS-CoV-2
Test: inhibition of SARS-CoV-2 cytopathic effect; higher = more antiviral protection, active = above 15
Conditions: 48 h

Measured: inhibition of SARS-CoV-2 cytopathic effect

O=C(CSc1nc2c(c(=O)n1-c1ccccc1)SCC2)Nc1ccc(-c2ccccc2)cn1
inactive: 1 nM 2.66% | 8.33 nM -2.46% | 100 nM 3.88% | 833.33 nM 1.2% | 10000 nM -2.73%

O=C1c2ccccc2-c2c(NCCc3ccccc3)c(=O)[nH]c3cccc1c23
inactive: 1 nM -0.39% | 8.33 nM 1.98% | 100 nM 0.01% | 833.33 nM 2.52% | 10000 nM 1.12%

NNc1nncc2ccccc12 [hydralazine]
inactive: 1 nM 0.09% | 8.33 nM 0.28% | 100 nM -1.28% | 833.33 nM -0.12% | 10000 nM 0.87%

Cc1cc(C(=O)NOCCO)c(Nc2ccc(I)cc2F)n(C)c1=O
inactive: 1 nM -2.17% | 8.33 nM -8.75% | 100 nM -12% | 833.33 nM -15.5% | 10000 nM -16.9%

CC(C)OC(=O)[C@H](C)N[P@](=O)(CO[C@H](C)Cn1cnc2c(N)ncnc21)Oc1ccccc1 [tenofovir-alafenamide]
inactive: 1 nM -2.51% | 8.33 nM -1.55% | 100 nM -0.12% | 833.33 nM -2.51% | 10000 nM 3.48%

CCCCCn1cc(C(=O)NC23CC4CC(CC(C4)C2)C3)c(=O)c2cc(-c3ccccc3)ccc21
inactive: 1 nM -3.48% | 8.33 nM -3% | 100 nM -0.96% | 833.33 nM -1.94% | 10000 nM -5.93%

COc1ccccc1NC(=O)OCC1CCN(C(=O)OC(C)(C)C)CC1
inactive: 1 nM 0.55% | 8.33 nM -0.78% | 100 nM 1.48% | 833.33 nM -0.14% | 10000 nM 0.81%

O=C(O)c1cc(O)c(O)c(O)c1 [gallic-acid]
inactive: 1 nM -1.87% | 8.33 nM 0.61% | 100 nM 3.05% | 833.33 nM -1.88% | 10000 nM 6.6%

CCCCOc1ccc(C(=O)CCN2CCCCC2)cc1 [dyclonine]
inactive: 1 nM 2.76% | 8.33 nM 3.66% | 100 nM 3.14% | 833.33 nM 3.62% | 10000 nM -0.75%

OC(CCCN1CCCCC1)(c1ccccc1)c1ccccc1 [diphenidol]
inactive: 1 nM -5.55% | 8.33 nM -3.34% | 100 nM -2.4% | 833.33 nM -1.92% | 10000 nM -2.8%

Cc1cc(C)c(CNC(=O)c2cc(-c3ccc(CN4CCOCC4)cc3)cc3c2cnn3C2CCCC2)c(=O)[nH]1
inactive: 1 nM -0.23% | 8.33 nM 1.2% | 100 nM 1.14% | 833.33 nM -1.29% | 10000 nM -1.46%

O=C1[C@H](CC[C@H](O)c2ccc(F)cc2)[C@@H](c2ccc(O)cc2)N1c1ccc(F)cc1 [ezetimibe]
inactive: 1 nM 0.31% | 8.33 nM 0.64% | 100 nM -0.99% | 833.33 nM 2.19% | 10000 nM 5.44%

CC(C)(C)NCC(O)c1cc(Cl)c(N)c(C(F)(F)F)c1 (stereo not given) [mabuterol]
inactive: 1 nM -0.03% | 8.33 nM -0.53% | 100 nM 3.86% | 833.33 nM -1.18% | 10000 nM -0.72%

CC(=O)O[C@H]1C[C@@]2(C)[C@@H](C[C@@H](O)[C@H]3[C@@]4(C)CC[C@@H](O)[C@@H](C)[C@@H]4CC[C@@]32C)/C1=C(\CCC=C(C)C)C(=O)O [fusidic-acid]
inactive: 1 nM -0.53% | 8.33 nM 0.07% | 100 nM -1.13% | 833.33 nM -8.51% | 10000 nM -1.02%

COc1ccc(S(=O)(=O)Nc2nc(-c3cccc([N+](=O)[O-])c3)cs2)cc1OC
inactive: 1 nM 2.08% | 8.33 nM 4.04% | 100 nM 7.06% | 833.33 nM 0.79% | 10000 nM -3.82%

CCOc1ccc(C[C@H]2NC(=O)CCSSC[C@@H](C(=O)N3CCC[C@H]3C(=O)N[C@@H](CCCN)C(=O)NCC(N)=O)NC(=O)[C@H](CC(N)=O)NC(=O)[C@H]([C@@H](C)O)NC(=O)[C@H]([C@@H](C)CC)NC2=O)cc1 [atosiban]
inactive: 1 nM 1.81% | 8.33 nM -1.47% | 100 nM -2.35% | 833.33 nM -0.16% | 10000 nM 0.37%

CCC[C@@H]1C[C@@H](C(=O)N[C@@H]([C@H]2O[C@H](SC)[C@H](OP(=O)(O)O)[C@@H](O)[C@H]2O)[C@H](C)Cl)N(C)C1 [Clindamycin phosphate]
inactive: 1 nM 2.18% | 8.33 nM -1.74% | 100 nM 2.16% | 833.33 nM 1.59% | 10000 nM 0.27%

O=C1Cc2cc(CCN3CCN(c4nsc5ccccc45)CC3)c(Cl)cc2N1 [ziprasidone]
inactive: 1 nM -0.08% | 8.33 nM -2.01% | 100 nM -0.35% | 833.33 nM 0.78% | 10000 nM -2.66%

C=CCSCC1Nc2cc(Cl)c(S(N)(=O)=O)cc2S(=O)(=O)N1 (stereo not given) [althiazide]
inactive: 1 nM 0.54% | 8.33 nM 0.99% | 100 nM -0.07% | 833.33 nM -0.46% | 10000 nM 0.04%

CN(C(=O)c1c(O)c2ccccc2n(C)c1=O)c1ccccc1 [roquinimex]
inactive: 1 nM -4.01% | 8.33 nM 0.29% | 100 nM 2.85% | 833.33 nM -0.21% | 10000 nM 0%

Cc1oc2nc3c(c(NC(=O)CN4CCCC4=O)c2c1C)CCCC3
inactive: 1 nM 0.92% | 8.33 nM -2.29% | 100 nM -0.3% | 833.33 nM -0.97% | 10000 nM 0.5%

Cc1cc(O)cc(C)c1Cl [chloroxylenol]
inactive: 1 nM -0.09% | 8.33 nM 1.72% | 100 nM -1.3% | 833.33 nM -0.83% | 10000 nM 0.1%

O=C(NC[C@H](O)CO)c1ccncc1Nc1ccc(I)cc1F
inactive: 1 nM -1.62% | 8.33 nM -4.02% | 100 nM -9.84% | 833.33 nM -13.5% | 10000 nM -14.7%

CCN1CCC[C@H]1CNC(=O)c1c(OC)ccc(Br)c1OC [remoxipride]
inactive: 1 nM -2.39% | 8.33 nM 2.05% | 100 nM 0.28% | 833.33 nM 0.51% | 10000 nM -1.54%

COc1cccc(NC(=O)/C=C/c2ccc(Cl)cc2)c1
inactive: 1 nM -1.02% | 8.33 nM -1.96% | 100 nM -1% | 833.33 nM -0.56% | 10000 nM -4.87%

CN1C(=O)C(N2CCCCC2)S/C1=C\C(=O)O (stereo not given) [ozolinone]
inactive: 1 nM -4.09% | 8.33 nM 0.03% | 100 nM 4.18% | 833.33 nM 0.02% | 10000 nM -0.02%

N[C@@H](C(=O)O)[C@@H](OCc1ccccc1)C(=O)O.N[C@H](C(=O)O)[C@H](OCc1ccccc1)C(=O)O
inactive: 1 nM -0.96% | 8.33 nM 0.96% | 100 nM -0.27% | 833.33 nM -0.54% | 10000 nM 1.19%

COc1cc(C)nc(-n2nc(C)cc2OC)n1 [epirizole]
inactive: 1 nM 1.56% | 8.33 nM 3.82% | 100 nM -0.67% | 833.33 nM 0.65% | 10000 nM -2.64%

Cc1cc(=O)oc2c(C=O)c(O)ccc12
inactive: 1 nM 0.13% | 8.33 nM 2.74% | 100 nM 1.64% | 833.33 nM 2.83% | 10000 nM 6.12%

O=C1OC(c2ccc(O)cc2)(c2ccc(O)cc2)c2ccccc21 [phenolphthalein]
inactive: 1 nM -1.78% | 8.33 nM 2.66% | 100 nM -1.09% | 833.33 nM -0.27% | 10000 nM 0.56%

O=C1C[C@@H](c2ccc(O)cc2)Oc2cc(O)cc(O)c21 [naringenin]
inactive: 1 nM -1.9% | 8.33 nM 0.02% | 100 nM -0.05% | 833.33 nM 0.5% | 10000 nM 0.31%

CCCN(CCC)C(=O)C(CCC(=O)OCCCN1CCN(CCOC(=O)Cc2c(C)n(C(=O)c3ccc(Cl)cc3)c3ccc(OC)cc23)CC1)NC(=O)c1ccccc1 (stereo not given) [proglumetacin]
inactive: 1 nM -3.43% | 8.33 nM -2.43% | 100 nM -2.86% | 833.33 nM -4.91% | 10000 nM -12.6%

CCOC(=O)Nc1ccc2c(c1)N(C(=O)CN(C)C)c1ccccc1CC2 [tiracizine]
inactive: 1 nM 3.29% | 8.33 nM -0.87% | 100 nM -0.27% | 833.33 nM 1.89% | 10000 nM 0.68%

c1ccc(CC2=NCCN2)cc1 [tolazoline]
inactive: 1 nM -0.5% | 8.33 nM 0.92% | 100 nM 1.33% | 833.33 nM 2.41% | 10000 nM -0.69%

CCCCCCCCCCCCCCCC(=O)OC(CC(=O)[O-])C[N+](C)(C)C (stereo not given) [palmitoylcarnitine]
inactive: 1 nM 0.08% | 8.33 nM 0.65% | 100 nM 0.35% | 833.33 nM -1.19% | 10000 nM -9.18%

Cc1c(C)c(NCC(=O)N(C)C2CCN(Cc3ccc(C(N)=O)cc3)CC2)c(C)c(C)c1N
inactive: 1 nM -0.43% | 8.33 nM -0.21% | 100 nM 0.76% | 833.33 nM -0.15% | 10000 nM 2.16%

O=C(O)CCCN1CCC(O[C@@H](c2ccc(Cl)cc2)c2ccccn2)CC1 [bepotastine]
inactive: 1 nM -0.92% | 8.33 nM 2.31% | 100 nM 0.31% | 833.33 nM 2.01% | 10000 nM -0.07%

C/C(=C\C(=O)Nc1ccccc1C(=O)O)c1ccc2ccccc2c1
inactive: 1 nM 3.55% | 8.33 nM 3.85% | 100 nM 1.03% | 833.33 nM 1.37% | 10000 nM -2.89%

CN(C[C@@H]1COCCO1)S(=O)(=O)Nc1ccc2ccc3ncc(-c4cnn(C)c4)cc3c(=O)c2c1
inactive: 1 nM -0.78% | 8.33 nM 1.08% | 100 nM -0.46% | 833.33 nM -1.97% | 10000 nM -4.16%
